# From article PMC10812921, “Transcriptional Coactivator BOB1 (OBF1, OCA-B) Modulates the Specificity of DNA Recognition by the POU-Domain Factors OCT1 and OCT2 in a Monomeric Configuration”
# How the values were obtained:
# [1] = target: POU1 (OCT1 POU domain) (human, UniProt P14859 260-458); assay: EMSA-SELEX-seq; no BOB1; 20 mM Tris-HCl pH 7.6, 140 mM NaCl, 10% glycerol, 0.5 mM EDTA, 0.05% Triton X-100, 0.1 mg/mL BSA, 0.1 mg/mL poly(dI-dC), 5 mM DTT, room temperature, 20 min; high values mean tight binding; conditions: protein: recombinant; dsDNA, one strand shown
# POU1 (OCT1 POU domain), sequence (P14859 260-458): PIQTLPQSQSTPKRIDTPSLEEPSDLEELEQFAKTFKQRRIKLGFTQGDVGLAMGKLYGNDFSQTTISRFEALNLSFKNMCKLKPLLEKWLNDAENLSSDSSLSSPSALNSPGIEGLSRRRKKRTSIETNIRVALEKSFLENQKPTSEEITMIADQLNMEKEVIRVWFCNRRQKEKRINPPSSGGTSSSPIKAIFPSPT
# Outline: (§1)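 Tagged POU-domain proteins were expressed in E. coli BL21, purified under denaturing conditions and renatured. Then 30 ng was mixed with 300 ng of a PCR-amplified double-stranded random 35-nt library, with or without 28 ng coactivator protein, in 20 μL Tris–HCl pH 7.6 binding buffer for 20 min at RT. Complex bands were cut from native 6% PAGE, eluted and PCR-amplified over four rounds, then Illumina-sequenced. Binding preference is the percentage of sequenced 8-mers matching a motif pattern.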
# [2] = target: T1, POU2 (OCT2 POU domain) (human, UniProt P09086 175-386); assay: as above; conditions: protein: recombinant; dsDNA, one strand shown
# T1 sequence: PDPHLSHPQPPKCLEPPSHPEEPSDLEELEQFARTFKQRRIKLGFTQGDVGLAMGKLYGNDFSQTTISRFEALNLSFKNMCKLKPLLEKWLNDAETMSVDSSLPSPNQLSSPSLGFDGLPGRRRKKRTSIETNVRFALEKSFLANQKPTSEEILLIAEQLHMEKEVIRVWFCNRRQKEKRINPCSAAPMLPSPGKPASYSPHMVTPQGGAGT
# Outline: as §1
# [3] = target: POU1 (OCT1 POU domain);BOB1 (OBF1, OCA-B) (human;human, UniProt P14859;Q16633 260-458;1-256, |); assay: EMSA-SELEX-seq; with BOB1 (ternary complex band); 20 mM Tris-HCl pH 7.6, 140 mM NaCl, 10% glycerol, 0.5 mM EDTA, 0.05% Triton X-100, 0.1 mg/mL BSA, 0.1 mg/mL poly(dI-dC), 5 mM DTT, room temperature, 20 min; high values mean tight binding; conditions: protein: recombinant;recombinant; copies: 1;1; dsDNA, one strand shown
# Outline: as §1
# [4] = target: T2, POU2 (OCT2 POU domain);BOB1 (OBF1, OCA-B) (human;human, UniProt P09086;Q16633 175-386;1-256, |); assay: as above; conditions: protein: recombinant;recombinant; copies: 1;1; dsDNA, one strand shown
# T2 sequence 1: T1 sequence
# T2 sequence 2: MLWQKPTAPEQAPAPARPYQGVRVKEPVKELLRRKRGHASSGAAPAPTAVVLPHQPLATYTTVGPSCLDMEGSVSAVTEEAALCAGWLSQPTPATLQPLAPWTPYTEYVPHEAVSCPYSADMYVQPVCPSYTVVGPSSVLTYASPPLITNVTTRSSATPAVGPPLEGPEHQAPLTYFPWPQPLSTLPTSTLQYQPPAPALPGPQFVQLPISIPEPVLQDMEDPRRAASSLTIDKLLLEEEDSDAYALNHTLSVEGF
# Outline: as §1
Sequence,binding signal [1],binding signal [2],binding signal [3],binding signal [4]
ATGGCAAC,0.0263 % of ANNNNAAN 8-mers,0.0219 % of ANNNNAAN 8-mers,0.0297 % of ANNNNAAN 8-mers,0.0264 % of ANNNNAAN 8-mers
ACGGCAAG,0.0206 % of ANNNNAAN 8-mers,0.027 % of ANNNNAAN 8-mers,0.0211 % of ANNNNAAN 8-mers,0.0239 % of ANNNNAAN 8-mers
ACAAAAAT,0.0938 % of ANNNNAAN 8-mers,0.0667 % of ANNNNAAN 8-mers,0.114 % of ANNNNAAN 8-mers,0.0768 % of ANNNNAAN 8-mers
ACAGAAAT,0.0568 % of ANNNNAAN 8-mers,0.0633 % of ANNNNAAN 8-mers,0.0472 % of ANNNNAAN 8-mers,0.0504 % of ANNNNAAN 8-mers
ATTCGAAC,0.0351 % of ANNNNAAN 8-mers,0.046 % of ANNNNAAN 8-mers,0.0324 % of ANNNNAAN 8-mers,0.0396 % of ANNNNAAN 8-mers
ACCAGAAC,0.013 % of ANNNNAAN 8-mers,0.0127 % of ANNNNAAN 8-mers,0.0129 % of ANNNNAAN 8-mers,0.0223 % of ANNNNAAN 8-mers
ATGATAAG,0.0843 % of ANNNNAAN 8-mers,0.0984 % of ANNNNAAN 8-mers,0.0714 % of ANNNNAAN 8-mers,0.0768 % of ANNNNAAN 8-mers
AAGTGAAT,0.105 % of ANNNNAAN 8-mers,0.123 % of ANNNNAAN 8-mers,0.0796 % of ANNNNAAN 8-mers,0.0669 % of ANNNNAAN 8-mers
AGTCAAAA,0.164 % of ANNNNAAN 8-mers,0.117 % of ANNNNAAN 8-mers,0.265 % of ANNNNAAN 8-mers,0.115 % of ANNNNAAN 8-mers
ATGTAAAC,0.249 % of ANNNNAAN 8-mers,0.196 % of ANNNNAAN 8-mers,0.293 % of ANNNNAAN 8-mers,0.227 % of ANNNNAAN 8-mers
AATGTAAA,0.614 % of ANNNNAAN 8-mers,0.509 % of ANNNNAAN 8-mers,0.547 % of ANNNNAAN 8-mers,0.552 % of ANNNNAAN 8-mers
AAACGAAG,0.045 % of ANNNNAAN 8-mers,0.0483 % of ANNNNAAN 8-mers,0.0589 % of ANNNNAAN 8-mers,0.0528 % of ANNNNAAN 8-mers
ATTTCAAG,0.0542 % of ANNNNAAN 8-mers,0.0495 % of ANNNNAAN 8-mers,0.055 % of ANNNNAAN 8-mers,0.0561 % of ANNNNAAN 8-mers
ACCAGAAT,0.032 % of ANNNNAAN 8-mers,0.0437 % of ANNNNAAN 8-mers,0.0293 % of ANNNNAAN 8-mers,0.0363 % of ANNNNAAN 8-mers
AGCCGAAC,0.0133 % of ANNNNAAN 8-mers,0.0161 % of ANNNNAAN 8-mers,0.016 % of ANNNNAAN 8-mers,0.014 % of ANNNNAAN 8-mers
AGTCTAAA,0.037 % of ANNNNAAN 8-mers,0.0501 % of ANNNNAAN 8-mers,0.0398 % of ANNNNAAN 8-mers,0.0504 % of ANNNNAAN 8-mers

Sequence,binding signal [1],binding signal [2],binding signal [3],binding signal [4]
AAACCAAG,0.0233 % of ANNNNAAN 8-mers,0.0161 % of ANNNNAAN 8-mers,0.0293 % of ANNNNAAN 8-mers,0.0198 % of ANNNNAAN 8-mers
ATCGCAAA,0.0515 % of ANNNNAAN 8-mers,0.0478 % of ANNNNAAN 8-mers,0.0816 % of ANNNNAAN 8-mers,0.0413 % of ANNNNAAN 8-mers
AGCTTAAT,0.0645 % of ANNNNAAN 8-mers,0.0972 % of ANNNNAAN 8-mers,0.0449 % of ANNNNAAN 8-mers,0.0578 % of ANNNNAAN 8-mers
AATTGAAG,0.069 % of ANNNNAAN 8-mers,0.0725 % of ANNNNAAN 8-mers,0.0624 % of ANNNNAAN 8-mers,0.052 % of ANNNNAAN 8-mers
AGCTAAAA,0.0282 % of ANNNNAAN 8-mers,0.038 % of ANNNNAAN 8-mers,0.0425 % of ANNNNAAN 8-mers,0.0338 % of ANNNNAAN 8-mers
AGAAGAAT,0.0515 % of ANNNNAAN 8-mers,0.0737 % of ANNNNAAN 8-mers,0.0597 % of ANNNNAAN 8-mers,0.0603 % of ANNNNAAN 8-mers
AATGTAAC,0.0591 % of ANNNNAAN 8-mers,0.0639 % of ANNNNAAN 8-mers,0.046 % of ANNNNAAN 8-mers,0.0545 % of ANNNNAAN 8-mers
ATGTTAAC,0.0645 % of ANNNNAAN 8-mers,0.0938 % of ANNNNAAN 8-mers,0.0578 % of ANNNNAAN 8-mers,0.0586 % of ANNNNAAN 8-mers
ACTATAAC,0.0156 % of ANNNNAAN 8-mers,0.0196 % of ANNNNAAN 8-mers,0.023 % of ANNNNAAN 8-mers,0.0239 % of ANNNNAAN 8-mers
ATACGAAC,0.0343 % of ANNNNAAN 8-mers,0.0345 % of ANNNNAAN 8-mers,0.032 % of ANNNNAAN 8-mers,0.0347 % of ANNNNAAN 8-mers
AGTTGAAA,0.0477 % of ANNNNAAN 8-mers,0.0489 % of ANNNNAAN 8-mers,0.0531 % of ANNNNAAN 8-mers,0.0512 % of ANNNNAAN 8-mers
AATGAAAC,0.0461 % of ANNNNAAN 8-mers,0.0719 % of ANNNNAAN 8-mers,0.0433 % of ANNNNAAN 8-mers,0.0487 % of ANNNNAAN 8-mers
AAGGGAAT,0.115 % of ANNNNAAN 8-mers,0.121 % of ANNNNAAN 8-mers,0.0765 % of ANNNNAAN 8-mers,0.0908 % of ANNNNAAN 8-mers
AGCATAAA,0.204 % of ANNNNAAN 8-mers,0.213 % of ANNNNAAN 8-mers,0.0566 % of ANNNNAAN 8-mers,0.0867 % of ANNNNAAN 8-mers
ATAGGAAT,0.098 % of ANNNNAAN 8-mers,0.132 % of ANNNNAAN 8-mers,0.0898 % of ANNNNAAN 8-mers,0.106 % of ANNNNAAN 8-mers
